ChEMBL document CHEMBL2218924, “A broad activity screen in support of a chemogenomic map for kinase signalling research and drug discovery” (Biochem J, 2013)

Legend:
[1] = target: T1, Dual specificity tyrosine-phosphorylation-regulated kinase 2 (Homo sapiens) (UniProt Q92630); details: at 1 µM
T1 sequence (whole entry): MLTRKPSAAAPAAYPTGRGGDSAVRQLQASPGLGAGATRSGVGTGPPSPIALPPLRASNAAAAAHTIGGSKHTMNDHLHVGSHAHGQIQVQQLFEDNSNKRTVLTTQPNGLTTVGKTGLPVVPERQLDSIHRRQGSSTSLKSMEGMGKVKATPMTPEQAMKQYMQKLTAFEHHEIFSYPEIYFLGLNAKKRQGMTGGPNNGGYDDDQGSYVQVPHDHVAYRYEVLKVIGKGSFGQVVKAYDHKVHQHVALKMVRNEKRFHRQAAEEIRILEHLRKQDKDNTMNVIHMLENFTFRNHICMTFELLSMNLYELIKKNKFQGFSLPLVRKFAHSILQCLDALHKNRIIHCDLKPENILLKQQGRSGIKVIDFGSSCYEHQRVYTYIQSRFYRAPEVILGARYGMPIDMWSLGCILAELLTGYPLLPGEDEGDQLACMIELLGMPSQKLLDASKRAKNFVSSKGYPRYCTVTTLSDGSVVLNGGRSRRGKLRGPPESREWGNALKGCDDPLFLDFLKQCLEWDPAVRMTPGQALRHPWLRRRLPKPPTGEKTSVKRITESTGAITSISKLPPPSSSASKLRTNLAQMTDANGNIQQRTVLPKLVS

[2] = target: T1, Dual specificity tyrosine-phosphorylation-regulated kinase 2 (Homo sapiens); details: at 10 µM
[3] = target: Ephrin type-A receptor 5 (Homo sapiens) (UniProt P54756); details: at 1 µM
Sequence of Ephrin type-A receptor 5 (Homo sapiens) (P54756 whole entry): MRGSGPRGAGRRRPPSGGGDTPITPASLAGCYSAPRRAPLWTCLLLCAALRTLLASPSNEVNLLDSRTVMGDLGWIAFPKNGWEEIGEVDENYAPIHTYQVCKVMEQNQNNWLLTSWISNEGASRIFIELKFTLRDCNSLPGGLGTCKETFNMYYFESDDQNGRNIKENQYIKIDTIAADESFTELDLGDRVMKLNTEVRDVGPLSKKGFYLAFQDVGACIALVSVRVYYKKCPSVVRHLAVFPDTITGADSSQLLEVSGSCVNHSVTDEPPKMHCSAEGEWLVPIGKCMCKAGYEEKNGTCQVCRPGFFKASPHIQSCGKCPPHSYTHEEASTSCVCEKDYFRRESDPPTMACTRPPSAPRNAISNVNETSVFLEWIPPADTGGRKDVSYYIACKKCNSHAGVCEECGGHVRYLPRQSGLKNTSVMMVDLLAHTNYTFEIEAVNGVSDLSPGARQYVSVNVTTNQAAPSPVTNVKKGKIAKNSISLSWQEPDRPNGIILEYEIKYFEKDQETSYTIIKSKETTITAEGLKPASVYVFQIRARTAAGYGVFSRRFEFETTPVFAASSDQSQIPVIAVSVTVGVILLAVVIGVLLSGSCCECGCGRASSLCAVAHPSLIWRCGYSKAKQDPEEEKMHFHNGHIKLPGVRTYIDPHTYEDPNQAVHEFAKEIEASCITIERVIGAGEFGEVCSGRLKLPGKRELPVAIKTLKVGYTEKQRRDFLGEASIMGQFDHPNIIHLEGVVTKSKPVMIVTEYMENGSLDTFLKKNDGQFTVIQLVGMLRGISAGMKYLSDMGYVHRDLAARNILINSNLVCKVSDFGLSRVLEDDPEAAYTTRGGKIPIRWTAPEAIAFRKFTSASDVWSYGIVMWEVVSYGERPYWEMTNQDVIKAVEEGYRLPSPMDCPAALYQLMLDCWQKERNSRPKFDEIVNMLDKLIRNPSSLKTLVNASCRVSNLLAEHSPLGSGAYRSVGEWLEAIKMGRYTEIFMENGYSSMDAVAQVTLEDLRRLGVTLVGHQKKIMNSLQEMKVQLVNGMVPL

[4] = target: Ephrin type-A receptor 5 (Homo sapiens) (UniProt P54756); details: at 10 µM
[5] = target: Ephrin type-A receptor 7 (Homo sapiens) (UniProt Q15375); details: at 1 µM
Sequence of Ephrin type-A receptor 7 (Homo sapiens) (Q15375 28-998 limits assumed): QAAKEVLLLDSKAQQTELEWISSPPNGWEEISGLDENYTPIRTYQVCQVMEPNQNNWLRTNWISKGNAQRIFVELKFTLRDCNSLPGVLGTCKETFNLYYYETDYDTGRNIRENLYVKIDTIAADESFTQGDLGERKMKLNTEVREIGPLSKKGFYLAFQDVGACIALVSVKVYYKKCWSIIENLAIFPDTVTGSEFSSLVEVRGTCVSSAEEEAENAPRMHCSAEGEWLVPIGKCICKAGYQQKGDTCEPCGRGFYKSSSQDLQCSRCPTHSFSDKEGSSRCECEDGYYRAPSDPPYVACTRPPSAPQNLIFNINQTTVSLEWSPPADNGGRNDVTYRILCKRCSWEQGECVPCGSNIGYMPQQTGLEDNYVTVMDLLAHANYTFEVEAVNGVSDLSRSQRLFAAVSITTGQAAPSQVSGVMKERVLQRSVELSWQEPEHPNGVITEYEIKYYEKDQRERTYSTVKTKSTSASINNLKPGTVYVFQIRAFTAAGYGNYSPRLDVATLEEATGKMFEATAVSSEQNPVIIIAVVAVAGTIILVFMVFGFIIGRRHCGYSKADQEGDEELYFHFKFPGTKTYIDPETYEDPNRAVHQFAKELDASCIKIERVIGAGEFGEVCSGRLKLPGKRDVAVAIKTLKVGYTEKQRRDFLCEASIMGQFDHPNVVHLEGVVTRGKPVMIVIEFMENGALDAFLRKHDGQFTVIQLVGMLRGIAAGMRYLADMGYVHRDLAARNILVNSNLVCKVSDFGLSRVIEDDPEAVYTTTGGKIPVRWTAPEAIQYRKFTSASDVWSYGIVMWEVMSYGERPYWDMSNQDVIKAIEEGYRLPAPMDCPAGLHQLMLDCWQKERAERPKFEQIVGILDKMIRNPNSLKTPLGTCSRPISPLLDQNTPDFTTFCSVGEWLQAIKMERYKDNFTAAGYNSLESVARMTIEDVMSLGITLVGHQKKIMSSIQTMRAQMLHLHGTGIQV

[6] = target: Ephrin type-A receptor 7 (Homo sapiens) (UniProt Q15375); details: at 10 µM
[7] = target: T2, Serine/threonine-protein kinase 17A (Homo sapiens) (UniProt Q9UEE5); details: at 10 µM
T2 sequence (whole entry): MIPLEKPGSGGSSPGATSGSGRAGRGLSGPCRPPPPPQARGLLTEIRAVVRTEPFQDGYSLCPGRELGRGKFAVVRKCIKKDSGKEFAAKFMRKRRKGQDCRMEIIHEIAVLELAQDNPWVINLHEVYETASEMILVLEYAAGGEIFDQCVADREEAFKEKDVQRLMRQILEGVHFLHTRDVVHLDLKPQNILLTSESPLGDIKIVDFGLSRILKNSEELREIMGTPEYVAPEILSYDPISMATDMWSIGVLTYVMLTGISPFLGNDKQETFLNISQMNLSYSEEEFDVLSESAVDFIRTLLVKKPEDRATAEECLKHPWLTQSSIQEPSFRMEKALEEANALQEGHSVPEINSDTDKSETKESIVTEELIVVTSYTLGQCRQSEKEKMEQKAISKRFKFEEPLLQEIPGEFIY

[8] = target: T3, Ephrin type-A receptor 1 (Homo sapiens) (UniProt P21709); details: at 1 µM
T3 sequence (whole entry): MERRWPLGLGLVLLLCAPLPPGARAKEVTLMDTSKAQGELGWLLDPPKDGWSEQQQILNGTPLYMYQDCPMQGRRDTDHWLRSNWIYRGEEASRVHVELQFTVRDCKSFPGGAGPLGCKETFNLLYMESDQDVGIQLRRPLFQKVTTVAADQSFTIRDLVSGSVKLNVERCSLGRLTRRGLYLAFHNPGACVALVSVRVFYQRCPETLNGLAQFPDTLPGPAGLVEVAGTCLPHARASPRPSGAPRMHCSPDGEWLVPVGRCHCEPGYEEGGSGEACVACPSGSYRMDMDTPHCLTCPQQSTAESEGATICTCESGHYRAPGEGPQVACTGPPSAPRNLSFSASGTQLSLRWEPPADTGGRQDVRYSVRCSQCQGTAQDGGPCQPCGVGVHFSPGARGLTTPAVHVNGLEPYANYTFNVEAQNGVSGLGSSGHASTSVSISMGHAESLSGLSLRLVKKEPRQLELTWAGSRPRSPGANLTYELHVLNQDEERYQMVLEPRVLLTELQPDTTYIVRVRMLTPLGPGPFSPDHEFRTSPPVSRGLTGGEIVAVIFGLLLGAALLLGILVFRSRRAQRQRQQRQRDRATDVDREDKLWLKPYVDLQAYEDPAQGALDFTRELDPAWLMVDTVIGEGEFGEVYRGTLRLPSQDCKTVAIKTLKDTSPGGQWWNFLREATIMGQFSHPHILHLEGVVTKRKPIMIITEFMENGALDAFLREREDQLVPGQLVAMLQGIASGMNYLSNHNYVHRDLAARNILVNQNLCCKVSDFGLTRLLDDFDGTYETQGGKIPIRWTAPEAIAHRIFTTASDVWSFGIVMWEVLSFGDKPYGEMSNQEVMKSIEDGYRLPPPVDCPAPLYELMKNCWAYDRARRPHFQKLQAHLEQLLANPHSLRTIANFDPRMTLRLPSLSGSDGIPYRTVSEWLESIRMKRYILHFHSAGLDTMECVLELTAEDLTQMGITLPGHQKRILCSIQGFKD

[9] = target: T3, Ephrin type-A receptor 1 (Homo sapiens); details: at 10 µM
[10] = target: Ephrin type-A receptor 2 (Homo sapiens) (UniProt P29317); details: at 1 µM
Sequence of Ephrin type-A receptor 2 (Homo sapiens) (P29317 whole entry): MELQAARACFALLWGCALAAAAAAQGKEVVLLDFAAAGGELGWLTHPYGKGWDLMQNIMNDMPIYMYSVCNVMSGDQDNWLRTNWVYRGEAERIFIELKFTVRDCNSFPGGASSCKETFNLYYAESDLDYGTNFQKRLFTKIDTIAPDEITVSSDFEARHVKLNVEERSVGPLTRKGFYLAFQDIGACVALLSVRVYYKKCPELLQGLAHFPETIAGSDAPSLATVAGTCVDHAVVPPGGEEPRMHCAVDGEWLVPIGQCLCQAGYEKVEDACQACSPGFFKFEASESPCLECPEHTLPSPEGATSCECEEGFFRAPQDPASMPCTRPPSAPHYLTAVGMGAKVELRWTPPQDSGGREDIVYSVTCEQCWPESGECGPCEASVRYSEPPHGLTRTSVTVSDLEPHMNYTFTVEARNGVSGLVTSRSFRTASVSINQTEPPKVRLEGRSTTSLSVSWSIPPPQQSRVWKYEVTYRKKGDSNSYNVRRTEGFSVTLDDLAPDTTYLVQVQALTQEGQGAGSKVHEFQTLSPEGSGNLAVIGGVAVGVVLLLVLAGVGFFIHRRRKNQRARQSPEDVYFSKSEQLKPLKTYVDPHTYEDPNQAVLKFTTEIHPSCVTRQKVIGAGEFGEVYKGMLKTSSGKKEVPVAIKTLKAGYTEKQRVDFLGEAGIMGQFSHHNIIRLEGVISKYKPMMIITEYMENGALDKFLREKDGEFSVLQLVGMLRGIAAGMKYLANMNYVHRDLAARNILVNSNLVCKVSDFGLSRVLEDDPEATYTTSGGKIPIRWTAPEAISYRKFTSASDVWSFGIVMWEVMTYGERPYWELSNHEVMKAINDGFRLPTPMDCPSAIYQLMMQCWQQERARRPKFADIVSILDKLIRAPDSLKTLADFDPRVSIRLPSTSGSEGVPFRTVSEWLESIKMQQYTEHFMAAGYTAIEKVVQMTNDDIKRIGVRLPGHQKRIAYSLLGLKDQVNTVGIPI

[11] = target: Ephrin type-A receptor 2 (Homo sapiens) (UniProt P29317); details: at 10 µM
[12] = target: T4, Ephrin type-A receptor 3 (Homo sapiens) (UniProt P29320); details: at 1 µM
T4 sequence (whole entry): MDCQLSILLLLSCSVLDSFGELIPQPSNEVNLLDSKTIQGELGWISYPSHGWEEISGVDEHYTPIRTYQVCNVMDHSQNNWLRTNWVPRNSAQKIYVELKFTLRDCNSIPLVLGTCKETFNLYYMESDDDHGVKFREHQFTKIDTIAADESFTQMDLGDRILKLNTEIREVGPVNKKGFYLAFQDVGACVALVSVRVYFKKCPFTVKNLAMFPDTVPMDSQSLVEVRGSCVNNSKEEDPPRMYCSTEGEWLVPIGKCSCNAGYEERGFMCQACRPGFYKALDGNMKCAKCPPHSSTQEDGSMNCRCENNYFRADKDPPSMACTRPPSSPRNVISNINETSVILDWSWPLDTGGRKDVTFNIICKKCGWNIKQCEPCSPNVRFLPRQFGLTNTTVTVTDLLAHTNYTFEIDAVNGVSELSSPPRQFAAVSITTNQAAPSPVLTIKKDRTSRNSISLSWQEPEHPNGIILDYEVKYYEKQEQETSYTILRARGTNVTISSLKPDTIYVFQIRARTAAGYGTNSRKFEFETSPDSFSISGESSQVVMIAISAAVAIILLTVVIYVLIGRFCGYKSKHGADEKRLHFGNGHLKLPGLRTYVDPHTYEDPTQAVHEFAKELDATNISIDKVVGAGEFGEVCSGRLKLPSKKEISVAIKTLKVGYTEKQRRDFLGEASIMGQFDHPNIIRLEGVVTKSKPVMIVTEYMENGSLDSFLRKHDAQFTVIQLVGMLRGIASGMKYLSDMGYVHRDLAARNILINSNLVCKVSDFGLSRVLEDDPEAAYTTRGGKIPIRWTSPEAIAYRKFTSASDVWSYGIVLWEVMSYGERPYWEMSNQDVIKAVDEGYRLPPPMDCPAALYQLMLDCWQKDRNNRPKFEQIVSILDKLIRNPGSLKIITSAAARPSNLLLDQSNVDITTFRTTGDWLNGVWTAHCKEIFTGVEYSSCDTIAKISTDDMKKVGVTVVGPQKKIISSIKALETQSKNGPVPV

[13] = target: T4, Ephrin type-A receptor 3 (Homo sapiens); details: at 10 µM
[14] = target: Ephrin type-A receptor 4 (Homo sapiens) (UniProt P54764); details: at 1 µM
Sequence of Ephrin type-A receptor 4 (Homo sapiens) (P54764 whole entry): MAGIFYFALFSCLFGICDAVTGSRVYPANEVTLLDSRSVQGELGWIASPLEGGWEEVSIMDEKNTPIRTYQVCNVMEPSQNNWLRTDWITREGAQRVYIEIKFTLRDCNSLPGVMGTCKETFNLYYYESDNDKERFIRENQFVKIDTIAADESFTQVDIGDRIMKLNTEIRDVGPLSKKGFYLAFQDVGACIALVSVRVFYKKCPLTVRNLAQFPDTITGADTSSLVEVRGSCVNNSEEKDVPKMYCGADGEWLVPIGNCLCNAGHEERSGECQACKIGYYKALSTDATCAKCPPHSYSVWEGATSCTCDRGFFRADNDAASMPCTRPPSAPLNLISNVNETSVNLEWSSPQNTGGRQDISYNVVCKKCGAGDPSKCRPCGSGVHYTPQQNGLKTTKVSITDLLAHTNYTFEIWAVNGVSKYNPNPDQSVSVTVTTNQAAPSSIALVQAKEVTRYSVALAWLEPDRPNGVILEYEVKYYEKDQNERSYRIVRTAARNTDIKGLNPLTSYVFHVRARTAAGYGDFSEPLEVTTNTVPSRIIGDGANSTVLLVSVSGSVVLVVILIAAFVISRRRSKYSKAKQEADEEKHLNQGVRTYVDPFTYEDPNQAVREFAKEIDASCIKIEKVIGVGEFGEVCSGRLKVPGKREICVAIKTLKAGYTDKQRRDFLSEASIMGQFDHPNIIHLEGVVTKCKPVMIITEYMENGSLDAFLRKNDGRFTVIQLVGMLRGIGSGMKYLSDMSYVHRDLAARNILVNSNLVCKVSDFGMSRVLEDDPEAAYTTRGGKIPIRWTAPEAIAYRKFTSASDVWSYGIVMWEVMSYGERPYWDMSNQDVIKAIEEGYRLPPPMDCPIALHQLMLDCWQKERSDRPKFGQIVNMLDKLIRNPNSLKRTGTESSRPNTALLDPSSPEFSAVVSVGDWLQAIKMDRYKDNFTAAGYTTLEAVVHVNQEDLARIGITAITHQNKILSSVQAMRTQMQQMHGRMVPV

[15] = target: Ephrin type-A receptor 4 (Homo sapiens) (UniProt P54764); details: at 10 µM
[16] = target: T5, Ephrin type-A receptor 8 (Homo sapiens) (UniProt P29322); details: at 1 µM
T5 sequence (whole entry): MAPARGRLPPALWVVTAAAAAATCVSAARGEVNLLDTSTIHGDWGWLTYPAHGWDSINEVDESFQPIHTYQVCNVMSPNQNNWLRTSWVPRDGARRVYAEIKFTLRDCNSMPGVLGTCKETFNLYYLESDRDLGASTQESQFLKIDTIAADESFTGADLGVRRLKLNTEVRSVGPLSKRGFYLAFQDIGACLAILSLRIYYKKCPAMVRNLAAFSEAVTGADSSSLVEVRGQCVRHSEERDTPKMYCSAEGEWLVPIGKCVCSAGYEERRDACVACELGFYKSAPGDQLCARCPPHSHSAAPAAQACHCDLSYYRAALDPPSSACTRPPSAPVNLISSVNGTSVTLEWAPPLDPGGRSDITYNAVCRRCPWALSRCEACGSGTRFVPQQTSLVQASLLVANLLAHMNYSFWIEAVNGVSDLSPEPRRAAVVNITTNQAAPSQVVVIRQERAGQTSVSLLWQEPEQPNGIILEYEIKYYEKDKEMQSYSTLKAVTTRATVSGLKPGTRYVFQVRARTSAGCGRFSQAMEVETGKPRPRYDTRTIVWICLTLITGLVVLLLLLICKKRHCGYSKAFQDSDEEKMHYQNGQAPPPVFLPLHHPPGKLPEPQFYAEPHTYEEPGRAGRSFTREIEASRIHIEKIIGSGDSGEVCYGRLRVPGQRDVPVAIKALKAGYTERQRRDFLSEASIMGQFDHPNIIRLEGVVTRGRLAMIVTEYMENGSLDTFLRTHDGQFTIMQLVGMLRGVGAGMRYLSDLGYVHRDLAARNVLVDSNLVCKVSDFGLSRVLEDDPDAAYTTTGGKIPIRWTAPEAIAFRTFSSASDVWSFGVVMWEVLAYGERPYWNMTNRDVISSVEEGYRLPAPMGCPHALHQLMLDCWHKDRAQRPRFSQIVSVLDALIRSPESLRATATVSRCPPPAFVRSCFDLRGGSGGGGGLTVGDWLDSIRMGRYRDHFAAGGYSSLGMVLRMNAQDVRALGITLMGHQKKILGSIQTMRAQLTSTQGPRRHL

[17] = target: T5, Ephrin type-A receptor 8 (Homo sapiens); details: at 10 µM
[18] = target: T6, Ephrin type-B receptor 1 (Homo sapiens) (UniProt P54762); details: at 1 µM
T6 sequence (whole entry): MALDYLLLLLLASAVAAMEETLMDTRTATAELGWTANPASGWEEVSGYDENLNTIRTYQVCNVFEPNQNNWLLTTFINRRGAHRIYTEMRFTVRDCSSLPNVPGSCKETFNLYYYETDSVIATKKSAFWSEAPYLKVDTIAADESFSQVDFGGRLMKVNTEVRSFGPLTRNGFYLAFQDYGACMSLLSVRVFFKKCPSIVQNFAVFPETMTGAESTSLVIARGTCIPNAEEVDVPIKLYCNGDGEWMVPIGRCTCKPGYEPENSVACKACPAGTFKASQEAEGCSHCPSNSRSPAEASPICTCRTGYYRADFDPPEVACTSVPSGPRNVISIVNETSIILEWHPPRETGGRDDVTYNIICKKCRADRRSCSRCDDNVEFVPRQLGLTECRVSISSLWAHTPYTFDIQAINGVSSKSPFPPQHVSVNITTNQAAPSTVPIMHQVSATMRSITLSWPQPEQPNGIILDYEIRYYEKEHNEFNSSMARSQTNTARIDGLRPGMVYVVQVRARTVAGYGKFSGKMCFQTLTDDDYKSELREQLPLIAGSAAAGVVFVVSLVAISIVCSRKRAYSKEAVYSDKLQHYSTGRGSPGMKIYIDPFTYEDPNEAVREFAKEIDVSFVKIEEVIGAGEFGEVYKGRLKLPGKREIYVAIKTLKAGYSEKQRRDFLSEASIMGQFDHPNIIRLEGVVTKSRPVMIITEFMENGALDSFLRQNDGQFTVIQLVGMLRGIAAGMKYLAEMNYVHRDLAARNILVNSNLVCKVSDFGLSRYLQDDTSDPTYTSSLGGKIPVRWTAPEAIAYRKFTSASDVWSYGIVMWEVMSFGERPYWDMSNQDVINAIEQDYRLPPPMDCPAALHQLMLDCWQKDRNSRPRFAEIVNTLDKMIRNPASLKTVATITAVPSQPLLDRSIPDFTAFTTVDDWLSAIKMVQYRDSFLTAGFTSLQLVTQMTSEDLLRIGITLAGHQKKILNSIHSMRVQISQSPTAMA

Row | Structure (SMILES) | residual activity [1] [%] | residual activity [2] [%] | residual activity [3] [%] | residual activity [4] [%] | residual activity [5] [%] | residual activity [6] [%] | residual activity [7] [%] | residual activity [8] [%] | residual activity [9] [%] | residual activity [10] [%] | residual activity [11] [%] | residual activity [12] [%] | residual activity [13] [%] | residual activity [14] [%] | residual activity [15] [%] | residual activity [16] [%] | residual activity [17] [%] | residual activity [18] [%]
1 | N#CC(C#N)=C(N)/C(C#N)=C/c1ccc(O)cc1 | 85 | 93 | 125 | 96 | 91 | 81 | – | – | – | – | – | – | – | – | – | – | – | –
2 | N#C/C(=C(\N)Sc1ccc(N)cc1)c1ccccc1C(F)(F)F | 105 | 95 | 98 | 95 | 99 | 89 | 118 | 94 | 82 | 98 | 111 | 96 | 99 | 116 | 112 | 85 | 87 | 110
3 | Cn1nc2c3c(cccc31)C(=O)c1ccccc1-2 | 91 | 75 | 110 | 99 | 95 | 88 | 20 | 88 | 68 | 92 | 97 | 88 | 73 | – | – | 94 | 81 | 94
4 | Oc1ccc(-c2nc(-c3ccc(F)cc3)c(-c3ccncc3)[nH]2)cc1 | 99 | 76 | 103 | 56 | 103 | 58 | – | 87 | 16 | 93 | 57 | 105 | 81 | 117 | 87 | 93 | 45 | 115
5 | COc1cc2ncc(-c3ccccc3)nc2cc1OC | 93 | 99 | – | – | – | 94 | – | 90 | 94 | – | 93 | – | – | – | – | – | – | –
